Among all 4,800 compounds or so, about 420 (8.8%) showed an effect of 50% or more. The sample holds strong results, similar compounds and a random draw of the others, so the mix is not that of the screen.
system: Plasmodium falciparum; experiment: Confirmatory screen in NF54 nanoGlo assay, in single point, at 2uM, 72h; format: functional, Erythrocyte; details: timepoint 72 hour

SMILES | % Inhibition
COc1ccc2[nH]cc(C3=CCN(c4ccc5nnc(-c6ccccc6F)n5n4)CC3)c2c1 | 51%
Cc1cc(O)c(Cl)cc1-c1cccc2c(N)ccnc12 | 91%
Cc1cc(C)c(-c2csc(Nc3ncnc4[nH]ncc34)n2)cc1C | 19%
Cc1ccc2nc(NC[C@H]3CCN(C4CC4)C3)cc(C)c2c1 | 93%
Cc1c(CN2CCC(O)(Cn3ccnc3)CC2)[nH]c2c(Cl)cccc12 | 96%
NC(=O)[C@]1(O)CCN(c2ccnc3ccc(Oc4ccccc4)cc23)C1 | 29%
CCCC(=O)NC1COCC1Cc1ccncc1 (stereo unspecified) | 83%
CN1CCC(N2CCC(NC(=O)c3ccc(S(=O)(=O)N(C)C4CCCCC4)cc3)CC2)CC1 | 44%
c1ccc2c(CNCCC3CCN(c4ccncc4)CC3)csc2c1 | 77%
Fc1cccc(Cl)c1CN1CCC(NC[C@H]2CCCOC2)CC1 | 24%
CN1CCC(N(C)C[C@H](Nc2ncnc3ccccc23)c2ccccc2)CC1 | 99%
O=C(NCCN1CCCCC1)c1cccc(-c2cnc3ccc(F)cn23)c1 | 26%
CCN(C)CC1CCN(c2nc(NCCOC)nc(N3CCC(CN(C)CC)C3)n2)C1 (stereo unspecified) | 1%
Cc1cnccc1NCCNCc1cnc(N2CCCCC2)nc1 | 61%
O[C@H]1CCN(Cc2cccc(NCc3cn4ccnc4s3)c2)C1 | 38%
Cc1nc2ccc(CNC3CCN(c4ccc(F)c(F)c4)CC3)cc2[nH]1 | 56%
Cc1cc(N2CCC(N(C)Cc3cc(-c4ccccc4)n[nH]3)CC2)nc(N)n1 | 21%
CCNc1nc(C)cc(Nc2ccc(NC(=O)Nc3ccc(F)cc3F)cc2)n1 | 98%
COc1ccc(-c2cc(C(=O)Nc3ccc(N4CCN5CCCC5C4)cc3)c3c(C)noc3n2)cc1 (stereo unspecified) | 41%
c1cc(CN2CCN(c3cc(N4CCN(Cc5ccncc5)CC4)ncn3)CC2)ccn1 | 0%
CC(C)c1ccc(-c2noc(CCN3CCN(CCCN(C)C)CC3)n2)cc1 | 25%
Cc1nc2ccc(Oc3ccccc3)cc2c(O)c1CN(C)C1CCN(C)CC1 | 22%
O=C(NCc1cccc(-c2cccnc2)c1)N[C@H]1CCN(C2CCCCC2)C1 | 48%
O[C@H]1CCN(Cc2ccccc2CNc2cccc(-n3ccnc3)n2)C1 | 94%

SMILES | % Inhibition
Cc1ccc2[nH]cc(-c3cc(N4CCOCC4)nc(N)n3)c2c1 | 57%
CN1C(C)(C)CC(NC(=O)c2ccc(-c3cc(-c4cccc(C(F)(F)F)c4)n[nH]3)cc2)CC1(C)C | 45%
COCCN1CCC[C@H](CNCc2cnn(-c3ccc4ccccc4c3)c2)C1 | 12%
CN1CCN(CCCCNC2CC3CCC(C2)N3Cc2ccccc2)CC1 (stereo unspecified) | 34%
Cc1cccc(N2CCC(NCc3cc(C)cc(CN4CCN(C)CC4)c3C)CC2)c1 | 61%
Cn1cc(-c2cncc(C(=O)NC3CCN(c4cccc(F)c4)CC3)c2)cn1 | 51%
COc1cc2nc(-c3ccc(F)c4cccnc34)nc(N)c2cc1OC | 98%
CCCN(CCN1CCN(CC)CC1)c1nc(-c2ccccn2)nc2c1CCC2 | 6%
Cn1cncc1[C@@H]1CNC[C@H]1CNC(=O)c1ccccc1NC1CCCCC1 | 79%
Brc1ccc2[nH]c3c(c2c1)CCCC3NC1CCc2[nH]cnc2C1 (stereo unspecified) | 97%
CN(C)C1CCN(CCN[C@H]2CCc3ccc(F)cc32)CC1 | 85%
O=C(NC1CCN(CCOc2ccc(Cl)cc2)CC1)c1c[nH]c2ccncc2c1=O | 92%
Cc1nc(-c2ccccn2)nc(NC2CCN(CC(F)F)CC2)c1C | 35%
CN(CCCn1ccnc1)c1ccnc2cc(Br)ccc12 | 99%
Cc1cnccc1NCCNCc1cccc(OCCCCN2CCOCC2)c1 | 95%
CN(C)C1(CNc2nc(C(F)(F)F)nc3cc(F)ccc23)CCCCCC1 | 61%
Cc1cc(F)ccc1N1CCC(NCCCNc2cccnc2)CC1 | 18%
Cc1noc(-c2ccnc(NC[C@@H](c3ccccn3)N3CCOCC3)c2)n1 | 93%
Nc1ccnc(-c2cccc3[nH]ccc23)c1 | 6%
COc1ccc(CNCc2cc3ccccc3[nH]2)cc1CN(C)C | 59%
CN(c1ccccc1)c1ccc(CN2CCN([C@H]3CCNC3)CC2)cc1 | 54%
Nc1nc(NCC2CCN(CCc3ccccc3)CC2)cc([C@H]2C[C@@H](N)C2)n1 | 23%
C[C@@H](CNC1CCN(C2CCN(C)CC2)CC1)c1cccc(Cl)c1 | 98%
Cc1cc(C)c(CN2CCN(C)CC2)cc1CNCCCn1ccnc1C | 38%

SMILES | % Inhibition
CN1CCN(CC2CCN(c3ccnc4ccccc34)CC2)CC1 | 99%
COc1ccc2nc3cc(Cl)ccc3c(O)c2c1 | 57%
Cc1ocnc1CNC[C@H](O)c1ccc(Cl)c(Cl)c1 | 89%
CCN1C[C@H](Nc2nc(C)nc3sccc23)[C@@H](OC)C1 | 98%
Oc1ccc(OC(F)(F)F)cc1-c1ccc2nccn2n1 | 83%
OC1CN(Cc2cnc(C3CCCCC3)nc2)CCC1Nc1ncccn1 (stereo unspecified) | 1%
CCN1CCN(c2ccccc2CNCCC2CCN(C)CC2)CC1 | 18%
OCCN1CCC(NCCc2cc(Cl)cc(Cl)c2)CC1 | 28%
CCC1(NC(=O)c2cc(C)c3ccccc3n2)CCOCC1 | 10%
c1ccc(-c2nc3c(c(NCCNc4ncccn4)n2)CCC3)nc1 | 25%
CCCN1CCC(N2CC(c3cccnc3)C(c3nc(C4CCCC4)no3)C2)CC1 (stereo unspecified) | -2%
CN(C)CCN1CCC(CNCc2ccc3ncccc3c2)CC1 | 5%
O=C1CN(C(=O)c2ccnc3ccccc23)CCN1Cc1ccccc1F | 53%
Cc1cc(N2CCC(NC3CCNC(c4ccccc4)C3)CC2)nc(C)n1 (stereo unspecified) | 30%
CCCc1cccc(CNC2CCN(C3CCN(C)CC3)CC2)c1 | 58%
CCOc1cccc(N2CCN(C(=O)c3cc(-c4ccc(F)cc4)[nH]n3)CC2)n1 | 32%
Cn1nnc(C(=O)N2CCCCC23CCCCCC3)n1 | 68%
COCCN1CC[C@H](CN(C)c2ccnc3cc(Cl)ccc23)C1 | 98%
O=C(NCC1CC1)c1cc2c(OCc3ccc(Cl)cc3)cccc2[nH]1 | 57%
CCN1CCC(N2CCC(C(=O)NCCc3ccc(OC(F)(F)F)cc3)CC2)CC1 | 48%
CNc1nc(C)c(-c2ccnc(Nc3cccc(S(C)(=O)=O)c3)n2)s1 | 58%
Cc1ccccc1CN1CCC(CNc2c3c(nc4ccccc24)CCC3)CC1 | 95%
Fc1ccc(N2CCC(N[C@@H]3COC4(CCNCC4)C3)CC2)cc1F | 13%
